Assay results from PubChem BioAssay (NCATS).
“And” between values parts separate entries of the source, which are not always exact repeats. Equal entries are not always repeated. Records with an inconclusive call do not appear. More than one record can exist for a structure, and the calls need not agree. The source made the active and inactive calls. Unless noted, calls follow the shape of the dose curve; as a rule, active = well fitted curve in the direction sought with a large enough effect; inconclusive = small, poorly fitted or top-dose-only effect, or another doubt; inactive = no such curve, though single readings can be large; an effect the other way counts as inactive or inconclusive.

Key:
[1] = qHTS profiling for inhibitors of Plasmodium falciparum (3D7) proliferation (AID 743322; call rule not given here;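 also: infected erythrocytes exposed to compound for 72 h before lysis; 100% = DMSO vehicle wells and 0% = 0.29 µM artemisinin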); details: P. falciparum 3D7 proliferation; at 28.7 µM (top of the series) unless noted
Method in brief: (§1)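 Erythrocytes infected with P. falciparum (0.3% parasitemia, 2.5% hematocrit) incubated with compounds 72 h at 37 C, 5% CO2. Lysis with saponin/Triton buffer containing SYBR Green I, overnight at room temperature in the dark; DNA fluorescence (485/535 nm) normalised to 0.29 uM artemisinin and DMSO.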

[2] = qHTS profiling for inhibitors of Plasmodium falciparum (DD2) proliferation (AID 743323; call rule not given here); details: lower = more inhibition; at 28.7 µM (top of the series) unless noted
Method in brief: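 Parasite proliferation measured via DNA-dye fluorescence, as uninfected erythrocytes lack DNA. Cultures at 0.3% parasitemia and 2.5% hematocrit incubated 72 h with compound; signal scaled between vehicle and 0.29 uM artemisinin wells.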

[3] = qHTS profiling for inhibitors of Plasmodium falciparum (HB3) proliferation (AID 743324); details: Plasmodium falciparum HB3 blood-stage proliferation; at 28.7 µM (top of the series) unless noted;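 also: 100% = DMSO vehicle wells and 0% = artemisinin-treated control wells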
Method in brief: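 P. falciparum HB3 grown in erythrocytes (0.3% parasitemia, 2.5% hematocrit final) with compound for 72 h at 37 C, 5% CO2. Parasite DNA detected by SYBR Green after saponin/triton lysis overnight; normalized to 0.29 uM artemisinin and DMSO.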

[4] = qHTS profiling of the MIPE4 collection as inhibitors of Plasmodium falciparum (3D7) proliferation (AID 743344; call rule not given here;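 also: scaled between DMSO vehicle wells and 0.29 µM artemisinin as full inhibition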); details: P. falciparum 3D7 in erythrocytes, SYBR Green DNA fluorescence, 72 h; at 28.5 µM (top of the series) unless noted
Method in brief: as §1

[5] = qHTS profiling of the MIPE4 collection as inhibitors of Plasmodium falciparum (DD2) proliferation (AID 743345; call rule not given here); details: P. falciparum Dd2 in erythrocytes, SYBR Green DNA, 72 h; at 28.5 µM (top of the series) unless noted
Method in brief: as §1

[6] = qHTS profiling of the MIPE4 collection as inhibitors of Plasmodium falciparum (DD2) proliferation (Rep 2) (AID 743346; call rule not given here); details: P. falciparum Dd2 in erythrocytes, SYBR Green DNA, 72 h; at 28.5 µM (top of the series) unless noted
Method in brief: as §1

[7] = qHTS profiling of the MIPE4 collection as inhibitors of Plasmodium falciparum (HB3) proliferation (AID 743347; call rule not given here;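 also: plate controls were DMSO vehicle wells for no effect and artemisinin wells for full effect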); details: P. falciparum HB3 in erythrocytes, SYBR Green DNA, 72 h; at 28.5 µM (top of the series) unless noted
Method in brief: as §1

[8] = High-throughput drug toxicity screening in the BPDCN cell line Gen2.2 (AID 1224824; call rule not given here;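 also: cells exposed to compounds for 48 h before reading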); details: Gen2.2 BPDCN cells; at 45.8 µM (top of the series) unless noted
Method in brief: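 CellTiter-Glo luminescence read after 48 h compound exposure at 37 C defines viability; percent activity set with DMSO as 100% and bortezomib (9.2 uM final) as 0%. 500 exponentially growing cells per well, RPMI plus 10% FBS.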

[9] = High-throughput drug toxicity screening in the BPDCN cell line Cal-1 (AID 1224825; call rule not given here); details: Cal-1 BPDCN cell viability, qHTS; at 45.8 µM (top of the series) unless noted
Method in brief: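 Exponentially growing Cal-1 cells, 500 per well in phenol red-free RPMI with 10% FBS, were exposed to compounds for 48 h at 37 °C, 5% CO2. Viability was read by CellTiter-Glo luminescence and normalised to DMSO (100%) and 9.2 uM bortezomib (0%).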

[10] = qHTS assay for measurement of the activity of small molecule inhibitors on Zika virus induced Caspase-3 activity in human iPSC derived neural progenitor cells (hNPCs) (AID 1224857); also: nearly all actives have a fitted effect of over 65% in size; also: potency is read from the fitted curve at half-maximal effect
Method in brief: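 Cells were plated at 350 per well and grown 16 to 20 hours. Compound pretreatment lasted one hour, after which ZIKV (2 FFU/cell) was added for 6 hours. Percent inhibition was normalized between uninfected and infected controls.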

[11] = qHTS assay for measurement of the activity of small molecule inhibitors on Zika virus induced Caspase-3 activity in human astrocytoma cells (AID 1224859);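 also: plate controls were ZIKV-infected untreated cells for no effect and uninfected cells for full effect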
Method in brief: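 Percent inhibition of virus-induced caspase-3/7 signal is calculated against uninfected and ZIKV-infected control cells. Cells are SNB-19, infected at 2 FFU/cell for 6 h after 1 h compound exposure.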

[12] = qHTS Screen of the MIPE 4.0 Collection Against Ewings Sarcoma (RDES) (AID 1259252); also: nearly all actives have a fitted effect of over 35% in size; also: potency is read from the fitted curve at half-maximal effect
Method in brief: (§2)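 Measured: ATP luminescence (CellTiter-Glo) 10 min after reagent addition, following 48 h drug treatment. Relative luciferase units converted to percent activity, with no-cell wells as full and DMSO wells as zero inhibition.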

[13] = qHTS Screen of the MIPE 4.0 Collection Against Ewings Sarcoma (TC71) (AID 1259253); also: nearly all actives have a fitted effect of over 40% in size; also: potency is read from the fitted curve at half-maximal effect
Method in brief: as §2

[14] = qHTS Screen of the MIPE 4.0 Collection Against Ewings Sarcoma (EW8) (AID 1259255); also: nearly all actives have a fitted effect of over 35% in size; also: potency is read from the fitted curve at half-maximal effect;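 as to viability: 100% = DMSO-treated cells and 0% = medium-only wells without cells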
Method in brief: as §2

[15] = qHTS Assay for Identifying Gametocytocidal Compounds (AID 743244);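 also: % is scaled to controls: 0 for no effect and ±100 for the full control effect; actives lower the fluorescent signal which means gametocytes are killed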; details: P. falciparum 3D7 stage III-V gametocytes, alamarBlue, 72 h; max response: stronger effect = lower value
Method in brief: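 3D7 gametocytes, stages III–V, 20,000/well; cpd 72 h, 37 °C/5% CO2; + alamarBlue 24 h; fluor. Ex 525/Em 598.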

[16] = biological target: Hexokinase-4 (Homo sapiens) + Glucokinase regulatory protein (Homo sapiens) (UniProt P35557+Q14397); assay: qHTS assay for inhibitors of recombinant human GCK-GKRP interaction: HTRF assay (AID 743207);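 also: 0% = DMSO with GCK present and -100% = DMSO wells lacking GCK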
Method in brief: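 After 60 min equilibration at room temperature with anti-FLAG XL665 and anti-GST antibodies, FRET ratio (665/615 nm, excitation 320 nm) was read. Proteins: GST-GCK and FLAG-GKRP, each 5 nM, plus 2 uM S6P, pH 7.1 buffer; GCK-free wells define minimum signal.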

[17] = qHTS assay for cell viability of HEK293 cells (AID 743288); details: ATP luminescence (CellTiter-Glo), 18 h; max response: stronger effect = lower value; also: % is scaled to controls: 0 for no effect and ±100 for the full control effect; nearly all actives have a fitted effect of over 50% in size
Method in brief: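 Total intracellular ATP, measured with a luciferase-coupled reagent, indicates the number of viable HEK293 cells. Exposure to test chemicals lasts 18 h at 37 C in 1,536-well format at 2,000 cells/well.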

[18] = qHTS assay for cell viability of the p53RE-bla HCT-116 cell line (AID 743292); also: % is scaled to controls: 0 for no effect and ±100 for the full control effect; nearly all actives have a fitted effect of over 55% in size
Method in brief: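 In this qHTS counter-screen, metabolically competent p53RE-bla HCT-116 cells were counted via their ATP content. Compounds were applied for 16 h at 37 C and luciferase-coupled luminescence was measured.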

Hexokinase-4 (Homo sapiens) + Glucokinase regulatory protein (Homo sapiens), sequence (P35557 whole entry, looked up): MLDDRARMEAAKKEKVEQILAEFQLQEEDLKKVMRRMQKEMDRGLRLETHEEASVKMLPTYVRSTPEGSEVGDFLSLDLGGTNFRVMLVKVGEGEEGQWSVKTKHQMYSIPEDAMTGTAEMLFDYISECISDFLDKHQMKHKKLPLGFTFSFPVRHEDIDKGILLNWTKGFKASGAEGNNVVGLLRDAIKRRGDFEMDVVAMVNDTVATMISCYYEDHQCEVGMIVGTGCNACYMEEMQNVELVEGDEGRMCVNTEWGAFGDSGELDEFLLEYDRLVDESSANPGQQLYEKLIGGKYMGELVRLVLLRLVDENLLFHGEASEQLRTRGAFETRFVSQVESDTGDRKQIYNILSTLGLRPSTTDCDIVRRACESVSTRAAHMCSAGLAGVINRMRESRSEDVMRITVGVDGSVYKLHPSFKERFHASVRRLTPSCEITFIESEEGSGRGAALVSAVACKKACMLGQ
Hexokinase-4 (Homo sapiens) + Glucokinase regulatory protein (Homo sapiens), sequence (Q14397 whole entry, looked up): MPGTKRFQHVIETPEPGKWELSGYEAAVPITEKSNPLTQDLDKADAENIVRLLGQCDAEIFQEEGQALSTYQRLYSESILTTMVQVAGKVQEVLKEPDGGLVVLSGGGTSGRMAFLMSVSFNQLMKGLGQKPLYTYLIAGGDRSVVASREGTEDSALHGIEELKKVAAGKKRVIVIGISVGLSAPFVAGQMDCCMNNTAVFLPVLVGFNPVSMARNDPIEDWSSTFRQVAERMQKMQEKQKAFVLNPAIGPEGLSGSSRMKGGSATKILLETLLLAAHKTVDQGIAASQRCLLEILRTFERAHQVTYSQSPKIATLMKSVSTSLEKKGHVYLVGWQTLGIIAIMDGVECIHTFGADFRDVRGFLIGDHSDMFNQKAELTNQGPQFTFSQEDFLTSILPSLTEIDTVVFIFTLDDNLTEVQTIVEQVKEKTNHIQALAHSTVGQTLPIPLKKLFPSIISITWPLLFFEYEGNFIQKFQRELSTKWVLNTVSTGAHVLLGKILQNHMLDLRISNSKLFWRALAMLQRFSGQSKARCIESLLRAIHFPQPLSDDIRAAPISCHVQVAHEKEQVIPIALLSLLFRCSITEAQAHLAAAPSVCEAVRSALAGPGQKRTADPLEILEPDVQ

| SMILES | remaining parasite growth % (stronger effect = lower value) [1] | activity, percent of control [2] | remaining proliferation (% of control), lower = more inhibition [3] | parasite growth, % of DMSO control [4] | parasite growth remaining, % of DMSO control (lower = more inhibition) [5] | parasite growth, % of control (lower = inhibition) [6] | growth, % of control [7] | cell viability, % of control (lower = more cytotoxic) [8] | viability (% of control) [9] | Potency [10] | Potency [11] | Potency [12] | Potency [13] | Potency [14] | max response [15] | outcome [16] | max response [17] | Potency [18] |
| --- | --- | --- | --- | --- | --- | --- | --- | --- | --- | --- | --- | --- | --- | --- | --- | --- | --- | --- |
| COc1cc(F)c(F)c(Nc2ccc(I)cc2F)c1NS(=O)(=O)C1(C[C@H](O)CO)CC1 | 83.5% | 78.6% | 39.5% | 45.3% | 71.1% | 26.7% | 17.2% | 27.8% | 82.2% | inactive | inactive | 20.9 µM (active) | 16.6 µM (active) | – | – | – | – | – |
| COc1ccc(-c2ccc3c(N4CCOCC4)nc(N4C[C@@H](C)O[C@@H](C)C4)nc3n2)cc1CO | 20.8% | 25.3% | 18.1% | 6.12% | 15.1% | 17.2% | 5.91% | 19.2% | 12.6% | inactive | inactive | 0.526 µM (active) | 0.833 µM (active) | 0.662 µM (active) | – | – | – | – |
| CS(=O)(=O)c1cccc(CNc2nc(Nc3ccc4c(c3)CCC(=O)N4)ncc2C(F)(F)F)c1 | 106% | 108% | 101% | 12.1% | 14.8% | 28.9% | 10.1% | 13.6% | 7.96% | inactive | inactive | 20.9 µM (active) | 16.6 µM (active) | 13.2 µM (active) | – | – | – | – |
| Cc1ccc(NC(=O)c2cccc(C(C)(C)C#N)c2)cc1Nc1ccc2ncn(C)c(=O)c2c1 | 34.8% | 49.3% | 7.17% | 17.3% | 39.9% | 51% | 16.2% | 8.79% | 14% | inactive | inactive | 14.8 µM (active) | – | 14.8 µM (active) | -12.3% (inactive) | – | – | – |
| CCC(=O)N[C@H]1CC[C@H](C(=O)N(C)c2ccc(-c3nc4ccccc4o3)cc2)C1 | 58.5% | 55.3% | 35.8% | 28.4% | 65.1% | 41.7% | 33.6% | 198% | 92.1% | inactive | inactive | – | 2.35 µM (active) | – | 65.6% (inactive) | – | – | – |
| N#Cc1ccc(C(c2ccc(C#N)cc2)n2cncn2)cc1 | 85.5% | 86.6% | 95.8% | 89.2% | 93.7% | 123% | 101% | 33% | 70.2% | inactive | inactive | – | – | 20.9 µM (active) | 16.5% (inactive) and 0.241% (inactive) | – | – | – |
| COc1c(Cl)cc2c([nH]c3cnccc32)c1NC(=O)c1cccnc1C | 107% | 108% | 86.1% | 19.9% | 72.7% | 25.5% | 4.33% | 41.9% | 77.1% | inactive | inactive | 0.59 µM (active) | – | – | – | – | – | – |
| O=S(=O)(N=Cc1c(O)ccc2ccccc12)c1cccs1 | 85.7% | 92.2% | 82.6% | 75.2% | 91.9% | 63.3% | 63.2% | 98% | 45.4% | inactive | inactive | 0.105 µM (active) | 1.66 µM (active) | 7.43 µM (active) | – | – | – | – |
| Cc1ccc(N(CC2=NCCN2)c2cccc(O)c2)cc1 | – | – | – | 69.6% | 92.8% | 57% | 95.9% | 80.5% | 22.6% | inactive | – | inactive | 14.8 µM (active) | inactive | 9.03% (inactive) | inactive | – | – |
| Cc1[nH]c(=O)c(C#N)cc1-c1ccncc1 | – | – | – | 15.2% | 14.6% | 36.4% | 9.94% | 244% | – | inactive | inactive | inactive | inactive | inactive | -5.95% (inactive) and 11% (inactive) and 13.2% (inactive) | inactive | 7.32% (inactive) | inactive |
| CCn1c(-c2nonc2N)nc2cnc(Oc3cccc(NC(=O)c4ccc(OCCN5CCOCC5)cc4)c3)cc21 | 15.3% | 20.7% | 14.7% | 13.1% | 57.9% | 22.1% | 3.64% | 84.4% | 33.2% | inactive | – | 5.9 µM (active) | 13.2 µM (active) | 11.8 µM (active) | 33.1% (inactive) | – | – | – |
| Fc1ccc(Cl)cc1-c1nc(Nc2ccncc2)c2nccnc2n1 | 5.45% | 25.3% | 13.2% | 22.1% | 37% | – | 8.98% | 443% | 85.1% | inactive | – | inactive | – | – | -14.2% (inactive) | – | – | – |
| CCn1cc(C(=O)O)c(=O)c2cc(F)c(N3CCNC(C)C3)c(F)c21 (stereo unspecified) | – | – | – | 49.1% | 68.3% | – | 91.5% | 176% | 107% | inactive | – | inactive | inactive | inactive | 19.5% (inactive) and 11.6% (inactive) and 13.2% (inactive) | inactive | – | – |
| Nc1nc2ccc(OC(F)(F)F)cc2s1 | 105% | 105% | – | 7.34% | 7.7% | 33.2% | 7.48% | 93.2% | 103% | inactive | inactive | – | – | – | – | inactive | – | – |
| NNCCc1ccccc1 | – | – | – | 88.8% | 24.6% | 79.6% | 96.6% | 133% | 10.4% | inactive and 26.4 µM (active) | – | 8.33 µM (active) | 20.9 µM (active) | 9.35 µM (active) | -2.24% (inactive) and 11.6% (inactive) | inactive | – | – |
| Nc1cccc(S(=O)(=O)N2CCCN(S(=O)(=O)c3ccc4c(c3)OCCO4)CC2)c1 | 111% | 101% | 70.3% | 257% | 102% | – | 586% | 162% | 104% | inactive | – | inactive | 16.6 µM (active) | – | 3.74% (inactive) | – | – | – |
| COCC(=O)NCC=Cc1ccc2ncnc(Nc3ccc(Oc4ccc(C)nc4)c(C)c3)c2c1 | 28.2% | 24.1% | 7.14% | 15.6% | 70.2% | – | 9.14% | 222% | 20.7% | inactive | – | 20.9 µM (active) | 23.5 µM (active) | – | -4.65% (inactive) | – | – | – |
